GPR151 ag – activators of human GPR151, primary screen, cell-based, PathHunter beta-arrestin, luminescence; hit rate 1% among 650,000; PathHunter beta-arrestin GPR151 cells; activation, % at 11.2 µM; G-protein coupled receptor 151 (Homo sapiens), Q8TDV0; in the data active means activation above about 4.9%;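 further: 0% = median of compound wells and 100% = cells with positive control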
TEAD-YAP inh – TEAD-YAP interaction inhibition, primary screen, TEAD-YAP interaction inhibitor project, luminescence, HEK-TIYL cells; TEAD-Gal4/YAP UAS-luciferase luminescence; inhibition, % at 9.12 µM; hit rate 1.4% among 640,000; in the data active means inhibition above about 32%;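 further: 0% = median of test compound wells and 100% = reference inhibitor wells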
MITF primary – MITF inhibitors, primary screen, biochemical, AlphaScreen, human | Microphthalmia-associated transcription factor (Homo sapiens), O75030 | AlphaScreen MITF homodimerization, bead proximity signal | inhibition, % at 2.6 µM | hit rate 0.91% among 650,000; in the data active means inhibition above about 50%;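 further: 0% = vehicle wells with protein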
Target sequence (O75030 whole entry, looked up): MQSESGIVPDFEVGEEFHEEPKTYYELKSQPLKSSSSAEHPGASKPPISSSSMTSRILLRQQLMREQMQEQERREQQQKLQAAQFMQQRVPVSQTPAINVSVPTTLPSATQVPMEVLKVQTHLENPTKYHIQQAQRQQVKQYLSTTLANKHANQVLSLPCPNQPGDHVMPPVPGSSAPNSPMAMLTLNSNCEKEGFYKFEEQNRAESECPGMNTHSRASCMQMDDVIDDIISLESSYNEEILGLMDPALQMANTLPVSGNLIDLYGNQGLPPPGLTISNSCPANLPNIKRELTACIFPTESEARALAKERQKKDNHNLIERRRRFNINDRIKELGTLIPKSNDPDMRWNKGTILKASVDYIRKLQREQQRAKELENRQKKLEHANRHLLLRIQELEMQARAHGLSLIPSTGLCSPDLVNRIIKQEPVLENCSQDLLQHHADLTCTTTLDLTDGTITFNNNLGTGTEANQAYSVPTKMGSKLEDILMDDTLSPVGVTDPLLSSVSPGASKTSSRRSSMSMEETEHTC
FBW7 activator – FBW7 E3 ligase activators, primary screen, biochemical, AlphaScreen, human; F-box/WD repeat-containing protein 7 (Homo sapiens), Q969H0; AlphaScreen FBW7–phospho-cyclin E peptide binding, activator screen; normalized activity (activation), % at 26.1 µM; hit rate 0.13% among 650,000; AID 1259310, 2017; in the data active means normalized activity above about 1.9%;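 further: purified mutant Fbw7 with reduced substrate affinity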
MITF confirm – MITF inhibitors, retest of hits, confirmation, biochemical, AlphaScreen, triplicate | hit rate 16% among 4,700 | shares compounds with MITF primary | inhibition, % at 2.6 µM | AlphaScreen MITF homodimerization, biotin/His-MITF beads | AID 1259372, 2018;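 active means inhibition above a cutoff derived from the DMSO control wells, cut at about 28% in these data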;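 further: 0% = MITF dimer wells with DMSO only; inhibitors lower the bead chemiluminescence by keeping MITF from dimerizing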
AS interf DR – AlphaScreen optical interference compounds, dose response, counter-screen, biochemical, HTS | AlphaScreen optical interference counterscreen, cell-free | IC50, µM | shares compounds with MITF primary | hit rate 6% among 480; call rule not given here
AS interf ctr – AlphaScreen optical interference compounds, counter-screen for MITF inhibitor project, biochemical, triplicate; inhibition, % at 2.6 µM; LysRS AlphaScreen counterscreen, signal interference; AID 1259376, 2018; shares compounds with MITF primary; hit rate 7.6% among 4,700;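 active means inhibition above a cutoff derived from the DMSO control wells, cut at about 30% in these data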
An asterisk follows results filed as active; nt = no result shown. The list is not random: actives were taken first. Their share in the collection is about 3.5%.

SMILES	GPR151 ag	TEAD-YAP inh	MITF primary	FBW7 activator	MITF confirm	AS interf ctr	others
S=c1[nH]nc(-c2ccccc2)n1-c1ccccc1	0.4	7.6	6.6	-0.1	nt	nt
O=C(O)c1cc(-c2ccco2)nc2ccccc12	3.6	10.9	54.5*	-0.1	56.6*	18.4	AS interf DR=>7.59
Cc1ccc(CNC(=O)CSc2nc(NC3CCCCC3)c3ccccc3n2)cc1	1.4	1.2	3.0	-0.1	nt	nt
O=C(CSc1ccc(-c2cccnc2)nn1)NCc1ccccc1	0.1	7.9	51.0*	0.1	4.7	-3.2
COC(=O)C1=C(C)NC(C)=C(C(=O)OC)C1c1cn(-c2ccccc2)nc1-c1ccc(Cl)cc1	-0.4	-18.1	-5.5	-0.1	nt	nt
COC(=O)CN1CCN(Cc2nc3ccccc3[nH]2)CC1	-1.4	-10.6	51.8*	-0.5	6.5	13.8
O=C(OCC(=O)c1ccc([N+](=O)[O-])cc1)C(=O)OCC(=O)c1ccc([N+](=O)[O-])cc1	0.3	3.2	60.7*	-0.6	7.6	29.1
CCN(CC)CC(O)CN1CCN(S(=O)(=O)c2ccc(Cl)cc2)CC1 (stereo unspecified)	-0.1	6.2	60.8*	-0.1	7.8	7.3
CCN1CCN(CCCCOc2ccccc2OC(C)C)CC1	3.9	-3.5	50.8*	-0.3	12.9	18.7
Cc1ccc(OCCCn2cncn2)c(I)c1	-0.1	-9.3	53.7*	-0.1	-13.4	-5.1
O=C(c1cc(F)cc(F)c1)N1CC[C@@H](c2ccccc2)[C@H](O)C1	-0.6	-3.2	53.2*	0.0	-2.5	6.9
Cc1ccc(-n2c(SCC(=O)NCc3ccccc3)nc3n[nH]c(C)c3c2=N)cc1Cl	4.7	19.5	18.6	0.2	nt	nt
O=C(c1cccc2ccccc12)N1CCN(Cc2nc3ccccc3[nH]2)CC1	2.2	10.2	58.8*	-0.5	-2.1	13.2
O=C1OC(c2ccccc2)=N/C1=C/c1cc2ccccc2nc1N1CCOCC1	-0.5	1.8	56.1*	0.0	6.2	13.1
CCC(=O)N1CCN=C1SCc1ccc(C)cc1	-0.6	-3.2	9.8	0.0	nt	nt
CC(NC(=O)CN(C)C1CCN(C)CC1)c1ccccc1 (stereo unspecified)	1.8	0.4	59.3*	-0.3	-5.6	-5.9
COCCNC(=O)c1cnc2scc(C)n2c1=O	0.8	5.7	75.6*	0.1	7.0	6.7
NC(=O)c1ccccc1Nc1nc(Nc2ccc(N3CCOCC3)c(Cl)c2)ncc1Cl	1.3	21.8	-10.1	-0.1	nt	nt
Clc1ccc(OCCN2CCNCC2)c(Br)c1	2.0	12.6	64.8*	-0.5	-13.5	-2.3
O=C(CCCn1c(=S)[nH]c2ccccc2c1=O)N1CCOCC1	0.8	1.1	113.8*	-0.1	1.2	0.3
CC(C)n1c(N2CCN(CC(=O)Nc3ccc4c(c3)OCO4)CC2)nc2ccccc21	-0.8	-0.4	2.5	0.0	nt	nt
Oc1ccc(CCNc2ccnc(Nc3ccc4ncccc4c3)n2)cc1	3.2	-4.5	-0.9	-0.1	nt	nt
CCN(CC)C(=O)C1CCCN(Cc2ccc([N+](=O)[O-])o2)C1 (stereo unspecified)	0.9	13.7	56.4*	0.5	3.5	9.2
Cc1ccc(C(=O)CSc2nc(-c3ccccc3)cn2-c2ccc(Br)cc2)cc1	-0.4	6.7	12.4	0.0	nt	nt
CCOc1ccc(CN2CCN(C(=O)c3ccccc3OC)CC2)cc1	1.1	31.1	57.0*	-0.1	4.2	15.6
SMILES	GPR151 ag	TEAD-YAP inh	MITF primary	FBW7 activator	MITF confirm	AS interf ctr	others
Oc1ccc(-c2nc(-c3ccc(-c4ccccc4)cc3)c(-c3ccc(-c4ccccc4)cc3)[nH]2)cc1	-0.7	9.4	10.6	0.1	nt	nt
COc1ccc(CN2CCSCC2)c(OC)c1	-1.0	-2.1	0.2	-0.1	nt	nt
Cc1ccc(C(=O)Nc2ncc(Cc3cccc(Cl)c3)s2)cc1	0.1	11.3	20.0	0.6	nt	nt
O=C(COC(=O)c1cc(-c2ccco2)nc2ccccc12)NC1CC1	-1.9	7.5	50.9*	-0.1	39.7*	-2.8	AS interf DR=>6.94
C=CCNC(=O)Cn1nc(-c2ccccc2OC)ccc1=O	0.1	-2.6	71.8*	-0.1	14.8	18.9
C=CCc1cc(C)ccc1OCCCN1CCOCC1	4.0	4.6	72.4*	-0.1	-11.8	37.5*
COc1ccc(C(O)c2nccn2C)cc1OC (stereo unspecified)	-0.2	-3.0	2.9	-0.1	nt	nt
CCN1C(=O)c2cccc3c(N4CCOCC4)ccc(c23)C1=O	2.3	-35.3	-11.3	0.2	nt	nt
Cc1nc(C)n(-c2ccc(Nc3nccc(-c4cncc(N5CCOCC5)c4)n3)cc2)n1	1.5	31.4	15.6	-0.3	nt	nt
Cc1csc(SCC(=O)NCC2Cc3cccc(-c4cccnc4)c3O2)n1 (stereo unspecified)	0.2	4.3	-5.0	0.4	nt	nt
O=S(=O)(c1ccc2ccccc2c1)N1CCC(N2CCN(Cc3ccccc3)CC2)CC1	-1.5	10.6	57.4*	-0.2	5.6	15.3
O=S(=O)(O)c1ccc(N/N=C2\CCc3ccccc32)cc1	-0.6	16.4	67.2*	-0.3	45.7*	-2.3	AS interf DR=>6.48
CN1CCN(CCOCCOc2cccc(Br)c2)CC1	-1.3	9.8	71.9*	-0.1	5.5	4.7
N#CCNC(=O)c1cc([N+](=O)[O-])cc([N+](=O)[O-])c1	-0.8	6.8	20.3	0.4	nt	nt
CC(=O)N1N=C(c2c(-c3ccccc3)c3cc(Br)ccc3[nH]c2=O)CC1c1ccco1 (stereo unspecified)	-1.2	3.5	16.0	0.7	nt	nt
CCOc1ccc(S(=O)(=O)N(CC(=O)Nc2ccccc2Cl)c2ccccc2)cc1	0.4	-3.4	-3.1	0.0	nt	nt
O=C(CCCCCn1nnc2ccccc2c1=O)N1CCC(O)(c2cccc(C(F)(F)F)c2)CC1	1.5	6.7	74.2*	0.1	6.9	1.5
COc1cccc(C2NC(=O)NC(C)=C2C(=O)OCCSC)c1 (stereo unspecified)	0.2	-6.0	-1.2	0.6	nt	nt
CCOC(=O)/C=c1\[nH]c(=O)/c(=C\c2ccc(C(C)(C)C)cc2)s1	-2.1	-1.4	18.5	0.1	nt	nt
Cc1cccn2cc(CN3CCCc4ccccc43)nc12	1.9	4.6	55.3*	-0.1	7.5	18.3
Cc1ccccc1/C=C/C(=O)Nc1ncc(Cc2ccccc2Cl)s1	0.4	-8.6	-6.8	0.0	nt	nt
CCOC(=O)c1cc(Cc2ccccc2)sc1NC(=S)NNC(=O)c1cccnc1	-1.5	10.3	22.6	0.3	nt	nt
CN(C)c1ccc(NC(=O)CSc2ncccc2C(=O)O)cc1	0.9	31.6	64.3*	-0.1	74.6*	22.4	AS interf DR=>6.48

Screening results deposited in PubChem BioAssay by The Scripps Research Institute Molecular Screening Center.
